# The list is not random: actives were taken first. Their share in the collection is about 3.7%.
# Nrf2 block: Nrf2 pathway inhibition; A549 ARE-Fluc reporter, luciferase luminescence, 18-24 h; Potency, µM (titrated, usually from 46 µM), without a hit: top-dose activity change, negative = inhibition, hits mostly inhibitors; 360,000 compounds, 2.1% hits; AID 504444; also: % is scaled to controls: 0 for no effect and ±100 for the full control effect; nearly all actives have a fitted effect of over 60% in size
#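 Concentration-response testing used A549 ARE_Fluc cells at 5000 cells/well. Following an 18-24 h compound incubation, viability was read by fluorescence (Ex 405/Em 525) and luciferase output by luminescence.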
# Nrf2 ARE act: activators of Nrf2 (ARE) signaling; 410,000 compounds, 0.31% hits; AREc32 ARE-luciferase reporter (MCF7-derived line), luminescence, 24 h; AID 624171; Potency, µM (highest dose often 46.1 µM), for the others: top-dose activation, hits mostly activators; also: % of control where 0% means no effect; nearly all actives have a fitted effect of over 65% in size
#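 AREc32 cells carrying an ARE-driven firefly luciferase, 1000 cells/well in OPTI-MEM with 5% FBS, dosed after overnight attachment and incubated 24 hr at 37 deg C. Steady-Glo luminescence read after 30 min at RT.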
# ELG1 DNA repair: blocks ELG1-dependent DNA repair in HEK293T cells; 330,000 compounds, 2.3% hits; Potency, µM (top dose mostly 46.1 µM), for inactives: at the top dose activity change, negative = inhibition, most hits filed as inhibitors; AID 504467; HEK293T ELG1-luciferase reporter, luminescence, 16 h; DNA damage induced by 5-fluorouridine; also: % is scaled to controls: 0 for no effect and ±100 for the full control effect; nearly all actives have a fitted effect of over 55% in size
#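 Overnight (16 hr) co-exposure of 2,000 cells/well to 5-fluorouridine and compound at 37 °C preceded detection. Luciferase was quantified via ONE-Glo luminescence; loss of signal denotes inhibition.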
# A549 viability: counter-screen for Nrf2 inhibitors: cytotoxicity in A549 cells. 390,000 compounds, 0.16% hits. A549 ARE-Fluc cells, CellTiter-Fluor viability, 18-24 h. AID 504648. Potency, µM (top dose mostly 46 µM), inactives show at the highest dose activity change, negative = cytotoxicity, hits mostly inhibitors; also: % is scaled to controls: 0 for no effect and ±100 for the full control effect
#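 A549 ARE-Fluc cells in 5% FBS OPTI-MEM, 5000 cells/well, rested 2 h then exposed to compounds in concentration-response for 18-24 h at 37 °C. Viability by CellTiter-Fluor fluorescence (Ex 405/Em 525) after 30 min; luciferase luminescence (BugLite, 15 min, RT) read afterwards.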
# * = called active by the depositor; ? = inconclusive; · = not tested or not shown; ! = not confirmed by another sample. Calls follow the shape of the dose curve; as a rule, active = well fitted curve in the direction sought with a large enough effect; inconclusive = small, poorly fitted or top-dose-only effect, or another doubt; inactive = no such curve, though single readings can be large; an effect the other way counts as inactive or inconclusive. Potency is read from the fitted curve at half-maximal effect.
SMILES,Nrf2 block,Nrf2 ARE act,ELG1 DNA repair,A549 viability
Cc1cc(C)cc(NC(=O)Cn2cc(C(=O)c3cccs3)c3ccccc32)c1,16.4µM*,-0.5%,·,-17.2%
S=P(c1ccccc1)(c1ccccc1)c1c[n+](Cc2ccccc2)c2ccccn12,-17.0%,·,·,-4.7%
COc1cccc(-n2nnc3c(sc4nc(C)cc(C)c43)c2=O)c1,?,3.2%,·,8.2%
COc1ccc(C2=NCC(=O)N(CC(=O)NCc3ccco3)c3sc4c(c32)CCCC4)cc1,20.6µM*,5.9%,-15.3%,?
O=c1[nH]c(=O)n(Cc2ccc(F)cc2)c(O)c1C=NCCCO,9.7%,0.1%,16.3%,17.5%
CCOc1ccc(NC(=O)c2ccc(NC(=O)COC(=O)Cc3ccccc3)cc2)cc1,?,1.9%,?,7.7%
Cc1ccc(-n2c(/C=C\c3ccc(F)c(F)c3)nc3ccccc3c2=O)c(C)c1,·,-0.3%,·,-1.2%
O=C(c1cccc(Cl)c1)C1CCCN(Cc2ccon2)C1 (configuration not stated),8.1%,2.6%,0.58µM*,13.4%
O=C1Nc2ccccc2/C1=C/c1nc2ccccc2c(=O)n1-c1ccc(O)cc1,?,10.0%,18.3µM*,?
O=C(c1ccccc1)N1CCC2(CC1)OCCO2,9.1%,-0.7%,1.0%,2.9%
Cc1ccc(-c2nn(C)c(=O)c3ccccc23)cc1CNC(=O)/C=C/c1ccccc1,?,2.6%,16.4µM*,-18.3%
C[C@H]1O[C@@H](O[C@H]2[C@@H](O)C[C@H](O[C@H]3[C@@H](O)C[C@H](O[C@H]4CC[C@@]5(C)[C@H](CC[C@@H]6[C@@H]5CC[C@]5(C)[C@@H](C7=CC(=O)OC7)CC[C@]65O)C4)O[C@@H]3C)O[C@@H]2C)C[C@H](O)[C@@H]1O,0.0164µM*,-3.2%,0.146µM*,?
COc1cccc(N2CCN(c3c4c(nc5nncn35)CCC4)CC2)c1,16.4µM*,0.5%,·,-16.4%
Cc1ccc(NC(=O)Cn2cc(C(=O)c3ccccc3)c3ccccc32)cc1,?,2.2%,·,3.1%
CCc1ccc(OCC(=O)N2CCN(CCc3ccncc3)CC2)cc1,6.3%,3.1%,·,8.1%
CCc1ccc(CN2CCN(Cc3ccc(SC)cc3)CC2)cc1,?,2.6%,5.8µM*,-9.9%
CCOc1ccc(CN(CCc2ccc3c(c2)OCO3)Cc2cccc(Br)c2)cc1,8.3%,0.3%,·,-1.5%
Cn1nc(-c2ccc(OCC(=O)N3CCN(Cc4ccccc4)CC3)cc2)c2ccccc2c1=O,18.4µM*,3.4%,?,?
CC12CC[C@H]3[C@@H](CCC4(O)C[C@H](O)CCC34/C=N/NC(=O)c3ccccc3Cl)C1(O)CCC2C1=CC(=O)OC1 (some centres not stated),-21.8%,0.2%,-2.6%,3.4%
Cc1ccc(-c2nnc(Nc3ccc(Br)cc3)c3ccccc23)cc1S(=O)(=O)NCc1nc2ccccc2[nH]1,?,11.1%,·,-13.9%
c1ccc(-c2nn(-c3ccccc3)[n+](-c3ccccc3)n2)cc1,20.6µM*,-0.1%,·,-6.8%
O=C(CCc1ccccc1)N1Cc2cc(N3CCOCC3)ccc2-n2nncc2C1,·,-0.8%,·,·
COC(=O)C1=C(c2ccc(OCc3ccccc3)cc2)C[C@@H]2CC[C@H]1N2C(=O)NCCCc1ccccc1,14.6µM*,0.1%,-15.4%,-18.5%
COC(=O)C1=C(c2cccc(OCc3ccccc3)c2)C[C@@H]2CC[C@H]1N2C(=O)NCCCc1ccccc1,20.6µM*,-0.3%,?,-17.4%
CCC(=O)Nc1ccc(C(=O)NNC(=O)c2cc([N+](=O)[O-])cc([N+](=O)[O-])c2)cc1,?,0.3%,2.4%,1.4%
CCOc1ccc(CCNC(=O)c2ccc(-n3c(C)cc4c3CCCC4)cc2)cc1OCC,0.0%,?,·,-1.7%
CSc1ccc(CN2CCN(C(=O)COc3ccc(C)cc3)CC2)cc1,20.6µM*!,2.6%,?,-0.1%
CCN(CCNc1ccc([N+](=O)[O-])c2cccnc12)S(=O)(=O)c1ccccc1,18.6%,0.6%,9.4%,-9.1%
CCOc1ccc(CCNC(=O)c2cc3c(-c4ccc(OC)c(OC)c4)nn(C)c3s2)cc1OCC,13µM*,-1.1%,·,-9.3%
